Screening data as filed in PubChem BioAssay.
An excerpt weighted towards active compounds, which were near 4.6% of everything screened.
HSF-1 act: increases HSF-1 driven luciferase reporter signal. NIH3T3-HGL HSF-1 luciferase reporter, MG132, 8 h; 100% = twice DMSO control signal. activation, % at 9 µM. 1.7% of 300,000 active;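 active = mean replicate activation of at least 50% with a set share of replicates each reaching 50%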
AHR act: activates the human aryl hydrocarbon receptor | activation, % at 5 µM | P35869 | 2.5% of 320,000 active | AHR-responsive luciferase reporter cells, luminescence; in the data active = activation above about 47%
Target sequence (P35869 whole entry, looked up): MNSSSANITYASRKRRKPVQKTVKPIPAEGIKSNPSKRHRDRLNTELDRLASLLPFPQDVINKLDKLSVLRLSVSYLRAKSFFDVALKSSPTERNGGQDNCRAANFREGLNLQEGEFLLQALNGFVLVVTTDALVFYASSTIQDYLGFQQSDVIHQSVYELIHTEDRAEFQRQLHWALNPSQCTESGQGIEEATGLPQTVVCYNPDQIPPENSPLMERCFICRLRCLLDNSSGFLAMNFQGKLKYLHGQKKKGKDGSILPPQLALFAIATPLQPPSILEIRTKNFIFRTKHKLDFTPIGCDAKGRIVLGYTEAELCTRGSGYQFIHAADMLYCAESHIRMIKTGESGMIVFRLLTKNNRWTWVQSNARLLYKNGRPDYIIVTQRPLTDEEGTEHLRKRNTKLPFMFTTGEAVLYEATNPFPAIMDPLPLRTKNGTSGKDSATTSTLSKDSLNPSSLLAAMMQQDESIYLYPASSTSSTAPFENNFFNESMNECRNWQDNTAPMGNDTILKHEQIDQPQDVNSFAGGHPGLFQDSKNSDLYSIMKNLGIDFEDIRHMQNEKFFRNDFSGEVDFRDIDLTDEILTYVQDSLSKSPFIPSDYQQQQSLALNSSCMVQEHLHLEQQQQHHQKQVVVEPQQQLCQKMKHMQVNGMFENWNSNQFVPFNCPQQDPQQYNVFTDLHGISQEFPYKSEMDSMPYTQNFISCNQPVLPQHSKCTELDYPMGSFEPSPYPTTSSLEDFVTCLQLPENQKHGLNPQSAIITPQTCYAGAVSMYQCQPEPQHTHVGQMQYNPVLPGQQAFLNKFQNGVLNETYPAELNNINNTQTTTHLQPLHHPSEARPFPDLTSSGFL
HSF1 inhib: HSF1 inhibition | AID 2098 | 0.77% of 300,000 active | activity change, negative = inhibition, % at 7.5 µM (by protocol) | NIH3T3-HGL HSE-luciferase, MG132-induced, luminescence 8 h; hits give low values;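 active = more than half of replicate wells show activity change below -50%, luminescence cut by over half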;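 also: luciferase reports HSF-1 transcriptional activity via heat shock element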
FXN GAA850 act: frataxin GAA850 promoter activation | HEK293 lucGAA850 FXN promoter luciferase reporter, 24 h; percent of 10 µM SAHA response | activation, % at 6 µM | 0.56% of 360,000 active | AID 540364;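 active = activation above the average of all compounds screened plus 3 SD, cutoff fixed separately per campaign, cut at about 7.5% in these data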
Hits are given with their value; i = inactive; nt = not tested or not shown.

SMILES | HSF-1 act | AHR act | HSF1 inhib | FXN GAA850 act
CCOc1ccccc1Nc1cc(C)c2cccc(C)c2n1 | i | i | i | i
O=C(NC1CCCCC1)c1cnn2c(C(F)(F)F)cc(-c3ccco3)nc12 | 70 | i | i | i
CCC1=NN2C(=N)/C(=C\c3cccn3-c3ccc(C)c(C)c3)C(=O)N=C2S1 | i | i | i | i
C[C@H](CO)N1C[C@H](C)[C@@H](CN(C)C(=O)C2CC2)OCc2cnnn2CCCC1=O | nt | nt | nt | i
COc1ccc(NC(=O)c2cc3cc(C)ccc3n2C)c(OC)c1 | i | 58.7 | i | i
O=C(CN1C(=O)c2ccccc2S1(=O)=O)N1CCCCC1 | 54 | i | i | i
O=C(CSc1ncc(-c2ccccc2)n1CC1CCCO1)N1CCCCC1 (centres undefined) | i | i | i | i
COc1ccccc1-c1nn2c(-c3ccco3)nnc2s1 | 61.8 | i | i | i
COC(=O)C(C)Sc1ncnc2c1nnn2-c1ccc(F)cc1 (centres undefined) | 126 | i | i | i
O=c1c(S(=O)(=O)c2ccc(Cl)cc2)cn(Cc2cccc(F)c2)c2ccc(F)cc12 | i | i | i | i
CSc1ccccc1NC(=S)Nc1ccc(S(N)(=O)=O)cc1 | 54 | i | i | i
COc1ccc(-n2nnc3c(SC(C(C)=O)C(=O)N(C)C)ncnc32)cc1 (centres undefined) | i | 66 | i | i
C(=C\c1ccco1)/C1=NN(c2ccccc2)C(c2ccco2)C1 (centres undefined) | 78 | i | i | i
CNC(=O)C1=C(C)Nc2nc3ccccc3n2C1c1cccc(OC)c1 (centres undefined) | i | i | i | i
COc1ccc(C(=O)Nc2ccc3[nH]ncc3c2)cc1OC | i | 48 | i | i
COC(=O)c1c(C)[nH]c(C(=O)/C=C/c2cccc(Cl)c2)c1C | 356 | i | i | i
CCC(C)NCC(=O)Nc1ccc(-c2nc3cc(NC(=O)CNC(C)CC)ccc3o2)cc1 (centres undefined) | nt | i | nt | i
O=C(N/N=C/c1cccnc1)c1cccc(Br)c1 | i | nt | i | i
Cc1ccc(N(CC(=O)NCCSCc2ccco2)S(C)(=O)=O)cc1 | i | i | -54.3 | i
Cc1occc1C(=O)N/N=C/c1ccc(Cl)c([N+](=O)[O-])c1 | i | i | i | i
CSc1ccccc1-c1nnc(-c2ccc(Cl)cc2Cl)o1 | 53.8 | i | i | i
COC(=O)c1ccccc1NC(=O)c1ccc(COc2cccc3ccccc23)o1 | i | i | i | i
Cc1ccc(C)c(NC(=O)C2CC(O)CN2C(=O)Oc2ccccc2)c1 (centres undefined) | 67 | i | i | i
CCc1ccccc1NC(=O)Nc1cccs1 | i | 50.0 | i | i
COc1ccc(CNC(=O)CN(C)Cc2ccc(SC)cc2)cc1 | i | i | i | i
SMILES | HSF-1 act | AHR act | HSF1 inhib | FXN GAA850 act
COc1ccc(NC(=O)Nc2nnc(-c3ccccc3F)s2)cc1 | i | 71 | i | i
COc1cccc(N(CC(=O)N2CCN(Cc3ccccc3)CC2)S(C)(=O)=O)c1 | nt | nt | nt | i
Cc1ccc(N2C(=O)CSC2c2cccs2)cc1 (centres undefined) | i | i | i | i
Clc1ccc(-n2ncc3c(NCC4CCCO4)ncnc32)cc1 (centres undefined) | i | i | i | i
CC(=O)N1CCCN(C(=O)c2cc(COc3c(F)cccc3F)on2)CC1 | i | i | i | i
Cc1ccc(C(=O)c2c3ccc(C(F)(F)F)cc3nn2CCC(N)=O)cc1 | i | 65 | i | i
CN(CC(=O)NC1CC1)S(=O)(=O)c1ccc(Br)cc1 | i | i | i | i
Cc1sc(NC(=O)c2ccco2)nc1-c1ccccc1 | 90 | i | i | i
COc1cccc(C(=O)Nc2ccc3c(C)cc(=O)oc3c2)c1 | 108 | nt | i | i
COC(=O)c1ccc(C)c(NC(=O)CCNC(=O)c2ccc([N+](=O)[O-])cc2)c1 | i | i | i | i
Cc1ccc(OCCC(=O)OCC(=O)Nc2ccc(N3CCOCC3)cc2)cc1 | i | i | -61 | i
CCCOc1ccc(-c2c(=O)n(OCC(=O)OCC)c3ccccc3[n+]2[O-])cc1 | 56 | i | i | i
O=c1[nH]c(SCc2ccc(Cl)cc2)nc2ccsc12 | 126.9 | i | i | nt
Cc1cc(C)nc(NC(=S)Nc2cccc(F)c2)c1 | i | 48 | i | i
Cc1ccc(C)c2sc(N3CCN(C(=O)c4ccc([N+](=O)[O-])o4)CC3)nc12 | i | i | i | i
Clc1c(CSc2nc3ccccc3o2)nc2ccccn12 | 87 | i | i | i
O=C(O)c1cccc(NC(=S)NC(NC(=O)c2ccco2)C(Cl)(Cl)Cl)c1 (centres undefined) | i | i | -61 | i
C/C(=N\NC(=O)c1nnn(-c2nonc2N)c1C(C)C)c1ccc2ccccc2c1 | i | i | i | i
